Source: PubChem BioAssay (NCI)
Compounds without any hit were thinned out: in the full panel of roughly 83,000, 20% have a hit.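 How to read the values: 0–100, growth inhibition (40 = 60% inhibited); 0, no net growth; -100 to 0, cell death (-40 = 40% of starting cells died; -100 = all dead).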 Values without a mark were called inactive. Activity calls are given as the source filed them. Rule for the calls: active = growth percent below 10; inactive = the rest.

Key:
Assay in all cases: NCI-60 one-dose screen, 48 h (100 = growth as untreated, 0 = no growth, -100 = all killed)
Settings in all cases: 10 µM unless noted
DU-145 prostate = tested on: DU-145 prostate
K-562 leukemia = tested on: K-562 leukemia
MALME-3M melanoma = tested on: MALME-3M melanoma
MDA-MB-231 breast = tested on: MDA-MB-231 breast
RXF 393 renal = tested on: RXF 393 renal
SF-268 CNS = tested on: SF-268 CNS
SF-295 CNS = tested on: SF-295 CNS
SF-539 CNS = tested on: SF-539 CNS
UACC-257 melanoma = tested on: UACC-257 melanoma
M14 melanoma = tested on: M14 melanoma
HCT-15 colon = tested on: HCT-15 colon
HT29 colon = tested on: HT29 colon
SNB-75 CNS = tested on: SNB-75 CNS
SNB-19 CNS = tested on: SNB-19 CNS
U251 CNS = tested on: U251 CNS
PC-3 prostate = tested on: PC-3 prostate
SK-MEL-5 melanoma = tested on: SK-MEL-5 melanoma
UACC-62 melanoma = tested on: UACC-62 melanoma
LOX IMVI melanoma = tested on: LOX IMVI melanoma
SK-MEL-28 melanoma = tested on: SK-MEL-28 melanoma

| SMILES | growth (DU-145 prostate) | growth (K-562 leukemia) | growth (MALME-3M melanoma) | growth (MDA-MB-231 breast) | growth (RXF 393 renal) | growth (SF-268 CNS) | growth (SF-295 CNS) | growth (SF-539 CNS) | growth (UACC-257 melanoma) | growth (M14 melanoma) | growth (HCT-15 colon) | growth (HT29 colon) | growth (SNB-75 CNS) | growth (SNB-19 CNS) | growth (U251 CNS) | growth (PC-3 prostate) | growth (SK-MEL-5 melanoma) | growth (UACC-62 melanoma) | growth (LOX IMVI melanoma) | growth (SK-MEL-28 melanoma) |
| --- | --- | --- | --- | --- | --- | --- | --- | --- | --- | --- | --- | --- | --- | --- | --- | --- | --- | --- | --- | --- |
| COC1=C(OC)C(=O)C(OC)=C(OC)C1=O | 101% | 87.2% | 101% | 46.3% | 95% | 94.4% | 97.7% | 114% | 107% | 105% | 108% | 104% | 106% | 99% | 105% | 95.5% | 105% | 102% | 90.7% | 105% |
| Cn1c(I)c(C#C[Si](C)(C)C)c(=O)n(C(=O)c2ccccc2)c1=O | 0.184% (active) | -95.2% (active) | -10.3% (active) | 64.2% | -81.5% (active) | -18% (active) | 87.9% | 69.4% | -20.8% (active) | -54.7% (active) | 6.55% (active) | 1.95% (active) | 52.2% | 95.8% | 24.8% | -56.8% (active) | 55.1% | 69.9% | -90.4% (active) | -65.6% (active) |
| COc1ccc(/C=C/c2c(C(=O)/C=C/c3cccs3)c(C)nc3ccccc23)cc1 | 82.7% | 43.1% | 107% | 78.2% | 77.4% | 85.3% | 86.3% | 95.9% | 83.8% | 89.3% | 59.5% | 77.7% | 72% | 85.1% | 85.6% | 63% | 70.3% | 59.1% | 84.5% | 92.4% |
| Clc1cccc(Cl)c1/C=C/c1cc(/C=C/c2c(Cl)cccc2Cl)[nH]n1 | 17% | 12% | 60.1% | 13.1% | 6.46% (active) | 53.2% | 20.9% | -43.7% (active) | 58.6% | 5.51% (active) | 27.7% | 10.7% | 11% | 25.9% | 20.3% | 30.8% | 22.9% | 38.8% | 46.3% | 46.2% |
| CNC(=O)c1cc(Oc2cccc3nc(Nc4ccc(F)c(Cl)c4)ccc23)ccn1 | 93.2% | 26% | 40.2% | 62.7% | 75.3% | 54.5% | 87% | 55.9% | 40% | 51.8% | 16.5% | 81.4% | 87.6% | 43.6% | 26.7% | 30.8% | 12.3% | 25.3% | 27% | 65.7% |
| COc1ccc(-c2c(N)n[nH]c2-c2ccc(Cl)cc2O)cc1OC | 101% | 75.5% | 105% | 106% | 98.2% | 102% | 99.2% | 100% | 93% | 93.2% | 88.5% | 111% | 91.3% | 97.7% | 95.6% | 86.3% | 93.7% | 76.3% | 89.5% | 106% |
| Cc1ccc(Cl)c(NS(=O)(=O)c2ccc(-c3cnc(C4CC4)o3)cc2)c1 | 21.6% | 8.53% (active) | 62.4% | 32.5% | 9.98% (active) | 56.2% | 16.1% | -8.06% (active) | 67.8% | 2.07% (active) | 16.9% | 3.93% (active) | -10.1% (active) | 18.9% | 24.1% | 31.1% | 26.4% | 26.5% | 33% | 53.7% |
| COc1ccc(C(=O)Nn2c(NCC(=O)N3c4ccccc4Sc4ccccc43)nnc2-c2ccc(O)cc2)cc1 | 116% | 114% | 98.1% | 101% | 117% | 111% | 107% | 117% | 94.9% | 91.7% | 96.9% | 98.2% | 115% | 111% | 97% | 97.6% | 104% | 104% | 98.4% | 119% |
| COc1cccc(-c2nn(-c3ccccc3)cc2-c2ccnc(NCCNC(=O)c3ccccc3)c2)c1 | 74.5% | 38.2% | 95.7% | 55.3% | 79.9% | 78.3% | 62.1% | 96.9% | 49.7% | 55.3% | 50.5% | 15.9% | 71.1% | 72.3% | 47.9% | 37.7% | 34.5% | 57.2% | 68.7% | 88.3% |
| N#Cc1c(N)nc(NCCO)nc1-c1ccc(F)cc1 | 113% | 91.4% | 108% | 104% | 93.5% | 103% | 99.1% | 98.6% | 90.6% | 105% | 99.9% | 95.9% | 79.2% | 104% | 90.2% | 92.9% | 95% | 95% | 90.8% | 112% |
| CC(C)(C)OC(=O)Nc1ccc2c(c1)C(NC(=O)Nc1cccc(C#N)c1)CC(C)(C)O2 (stereo not given) | 71.6% | 23.3% | 39% | 68.8% | 72.4% | 53.4% | 31.9% | 66.8% | 27.2% | 47.5% | 34.2% | 55% | 71.8% | 52.4% | 32.7% | 30.5% | -5.57% (active) | 34.6% | 26.9% | 74.7% |
| COc1cccc(-c2nn(-c3ccccc3)cc2-c2ccnc(NCCCNC(=O)c3ccccc3)c2)c1 | 64.7% | 11.2% | 57.5% | 45.9% | 63.3% | 66.2% | 51.5% | 80.2% | 40.7% | 33.3% | 33% | 8.81% (active) | 60.1% | 70.4% | 43.3% | 26.2% | 5.44% (active) | 33.8% | 66.1% | 67.8% |
| CCCCCCCCCOc1c(OC)cc(C2CC(=O)Nc3c2c(C)nn3-c2nc3ccccc3[nH]2)cc1OC (stereo not given) | 1.94% (active) | 9.07% (active) | -58.3% (active) | -75% (active) | -83.4% (active) | -58.8% (active) | -59.1% (active) | -86.3% (active) | 15.5% | -25.5% (active) | -30.8% (active) | -37.9% (active) | -48.8% (active) | -4% (active) | -51.6% (active) | -3.05% (active) | -99.4% (active) | -62.4% (active) | -95.8% (active) | -47.4% (active) |
| COc1cc(/C=C/C(=O)c2c(C)nc3ccccc3c2C)ccc1OCCCN1CCN(C(=O)c2ccco2)CC1 | 91.4% | 59.7% | 68.3% | 75.3% | 74% | 87.4% | 78.3% | 93.3% | 62.4% | 94.4% | 76.2% | 6.55% (active) | -70.5% (active) | 99% | 77.9% | 88.3% | 33.5% | 65.9% | 81.9% | -29% (active) |
